Measurements reported in PubChem BioAssay AID624297 (National Center for Advancing Translational Sciences (NCATS), 2012).
About 6,200 (1.8%) of roughly 340,000 compounds were called active. Inconclusive results (about 10%) are left out. The entries come from a sample that favours actives as a whole. Where a call stands in place of a potency, no number is given. Unmarked numbers belong to inactive results. Calls come from the whole dose curve; as a rule, active = well fitted activation curve with a large enough effect; inconclusive = small, poorly fitted or top-dose-only effect; inactive = no such curve, though single readings can be large or run the other way.
Potency is the fitted concentration of half-maximal effect.

Test: A quantitative high throughput screen for small molecules that induce DNA re-replication in SW480 colon adenocarcinoma cells. Note: nearly all actives have a fitted effect of over 55% in size.
Settings: Hoechst DNA content imaging, 48 h; series mostly up to 46.1 µM
In short: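 Quantitative HTS format with DMSO vehicle controls; 48 hr drug incubation at 37 C, then 40 min Hoechst staining and scanning imager measurement at 405 nm excitation.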
With `CCC1([N+](=O)[O-])COC(c2ccc(C)cc2)OC1` (centres undefined) the Potency was “inactive”. With `COc1ccc(-c2csc(NC3OC(=O)c4ccccc43)n2)cc1` (centres undefined) the Potency was “inactive”. With `O=C(NCc1cccs1)c1cc(-c2ccccn2)nc2ccc(Br)cc12` the Potency was “inactive”. With `O=C1COc2ccc(C(=O)CSc3ccc(Br)cc3)cc2N1` the Potency was “inactive”. With `CN(C)c1ccc(/C=N/Nc2cc(N3CCOCC3)nc(N3CCOCC3)n2)cc1` the Potency was “inactive”. In the case of `Cc1ccc(OCC(=O)Nc2ccc(N3CCN(C(=O)c4ccco4)CC3)cc2)c(C)c1`, the Potency is reported as “inactive”. In the case of `COc1cccc(CC(=NO)c2cccc(OC)c2)c1`, the Potency is reported as “inactive”. In the case of `Cc1nnnn1/C(=C\c1ccccc1)C(=O)OCC(=O)N1CC2(C)CC1CC(C)(C)C2` (centres undefined), the Potency is reported as 18.4 µM (active). In the case of `Cc1cc(C)nc(N2CCC(C(=O)Nc3ccc4c(c3)OCCO4)CC2)n1`, the Potency is reported as “inactive”. For `COc1cc2[nH]c(=O)n(Cc3ccc(C(=O)NC4CCN(Cc5ccccc5)CC4)cc3)c(=O)c2cc1OC`, the Potency was “inactive”. With `O=C1OC(Cc2ccccc2)C(c2ccccc2)C1=O` (centres undefined) the Potency was “inactive”. With `COc1ccc(C2NC(=O)N(C)C(C)=C2[N+](=O)[O-])cc1` (centres undefined) the Potency was “inactive”. For `COc1cccc2oc(CCc3ccccc3)cc(=O)c12`, the Potency was “inactive”. For `c1ccc(-n2nnnc2-c2cccnc2)cc1`, the Potency was “inactive”. In the case of `Oc1cccc(CCc2ccccn2)c1`, the Potency is reported as “inactive”. For `CCCSC(=S)NC1CCS(=O)(=O)C1` (centres undefined), the Potency was 16.4 µM (active). In the case of `COc1ccc(OC)c(NC(=O)COC(=O)Cc2ccsc2)c1`, the Potency is reported as “inactive”. With `CC1C(=O)N(Cc2ccccc2)c2ccccc2N1C(=O)c1ccccc1` (centres undefined) the Potency was “inactive”. With `O=C(C(=O)N1CCc2ccccc2C1)N1CCc2ccccc2C1` the Potency was “inactive”. In the case of `CC(=O)C[C@H](O)CC(=O)[C@@H]1OC(=O)[C@@H](C)C/C=C\Cc2ccccc21`, the Potency is reported as “inactive”. With `COC(=O)COc1cccc2c(=O)n(CC(=O)NCCc3ccc(OC)c(OC)c3)ccc12` the Potency was “inactive”. In the case of `Cc1ccc(NC(=O)CN(C)C(=O)c2ccc(Cl)c(S(=O)(=O)NCc3ccco3)c2)cc1`, the Potency is reported as “inactive”. With `Cc1ccc(-c2cc(=O)c3ccc(F)cc3[nH]2)cc1` the Potency was “inactive”. For `COC(=O)c1c(NC(=O)C2CC(C)=C(C)CC2C(=O)O)sc2c1CCCCC2` (centres undefined), the Potency was “inactive”. For `CCC1([N+](=O)[O-])COC(c2ccc(C(C)C)cc2)OC1` (centres undefined), the Potency was “inactive”. In the case of `C(=N/Nc1cc(N2CCOCC2)nc(N2CCOCC2)n1)/c1ccccc1`, the Potency is reported as 5.8 µM (active). For `Cc1cc(Cl)nc(NC(=O)Nc2cccc(Cl)c2)n1`, the Potency was “inactive”. In the case of `CCCCCCc1cc2cc(-c3nnc(-c4ccccc4)o3)c(=O)oc2cc1O`, the Potency is reported as 3.55 µM (active). For `C=CCn1c(SCC(=O)NCCCO)nc2sc3c(c2c1=O)CCC3`, the Potency was “inactive”. In the case of `CC(=O)Nc1ccc(NC(=O)c2sc3nc4c(c(-c5ccc(C)cc5)c3c2N)CCC4)cc1`, the Potency is reported as 20.6 µM (active). For `CCCCOc1ccc(C(=O)NCC(=O)OCC(=O)c2c(N)n(C)c(=O)n(C)c2=O)cc1`, the Potency was “inactive”. With `O=C(OCC(=O)N1CCN(C(=O)c2ccco2)CC1)c1c(Cl)cccc1Cl` the Potency was “inactive”. In the case of `O=C(O)c1cccc(N2C(=O)Nc3ccccc3N2O)c1`, the Potency is reported as “inactive”. In the case of `C#CCOCCOCCOCCNc1nc(N2CCN(C(=O)Cn3cc(CCO)nn3)CC2)nc(N2CCN(C(=O)Cn3cc(CCCN=C(N)N)nn3)CC2)n1`, the Potency is reported as “inactive”. For `COc1cc(OC)cc(C(=O)NCC(=O)OCC(=O)NC(C)CCc2ccccc2)c1` (centres undefined), the Potency was “inactive”. In the case of `O=C(CSc1ncnc2sccc12)NC1CCS(=O)(=O)C1` (centres undefined), the Potency is reported as “inactive”. For `Cc1cc(=O)oc2cc(OCC3CC(c4ccccc4Cl)=NO3)ccc12` (centres undefined), the Potency was 3.66 µM (active). With `O=C(CCN1CCCCC1)N=Nc1c(O)[nH]c2ccccc12` the Potency was 18.4 µM (active). With `CC(=O)Nc1ccc(C(=O)Nc2cc(S(=O)(=O)N3CCOCC3)ccc2N2CCOCC2)cc1` the Potency was “inactive”. `CCCCN(C)C(=O)C1CCN(Cc2ccccn2)CC1` showed a re-replication activation of -0.529% [at 9.22 µM]. For `COc1cc(C2/C(=C(\O)c3ccc4c(c3)CC(C)O4)C(=O)C(=O)N2Cc2ccco2)ccc1O` (centres undefined), the Potency was 0.517 µM (active). For `COc1ccc(C(=O)CC(=O)C(=O)Nc2cc([N+](=O)[O-])ccc2OC)cc1`, the Potency was “inactive”. With `COc1ccc(C(=O)c2c3ccc([N+](=O)[O-])cc3[n+]([O-])n2CCCN)cc1` the Potency was 18.4 µM (active). In the case of `Cc1ccc2nc(-c3cccnc3)c(NC3CCCC3)n2c1`, the Potency is reported as “inactive”. For `CCCNC(=S)NC1CC2CCCC(C1)N2CC(C)C` (centres undefined), the Potency was 20.6 µM (active). In the case of `Cc1ccc(C(=O)CSc2ccccc2C(=O)O)cc1`, the Potency is reported as “inactive”. With `O=C(CSc1cccc2cccnc12)N/N=C/c1cccnc1` the Potency was 7.31 µM (active). For `Cc1ccc(NC(=O)NC2CCCCC2)cc1S(=O)(=O)N1CCOCC1`, the Potency was “inactive”. For `CC(=O)Nc1ccc(NC(=O)COC(=O)C2CCC(C(C)(C)C)CC2)cc1` (centres undefined), the Potency was “inactive”.
